This passage reports Potency and activity change, negative = cytotoxic results from PubChem BioAssay (Tox21).

The structures appear in SMILES notation. Several values for one entry are separate records, joined by “and”; a condition that tells them apart may be missing. Equal values may be shown once. Inconclusive results are not listed. A call without a number means that no potency is given here. Where a structure was tested more than once in an assay, its records may differ in their call. Activity calls are given as the source filed them. The call rests on the fitted dose curve; in most records, active means well fitted curve in the direction sought with a large enough effect in the repeat runs; inconclusive means weak or mixed curves; inactive means no such curve, though single readings can be large; an effect the other way counts as inactive or inconclusive.

The first test is described as follows: A CellTox Green Cytotoxicity Assay to monitor cytotoxicity in HepG2 cells - 16 hour (AID 1224876). Further: nearly all actives have a fitted effect of over 45% in size. Conditions: CellTox Green fluorescence; series mostly up to 76.8 µM. The method, boiled down: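 HepG2, 600 cells/well premixed w/ CellTox Green; 5 h settle, 37 C/5% CO2; pintool cpd add (DMSO); 37 C, 40 h; fluorescence read at 0, 8, 16, 24, 32, 40 h.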
As for `C=CC(C)(O)CCC=C(C)C` (stereo not drawn), the Potency entry is “inactive”.

Regarding `c1ccc2c(c1)ccc1ncccc12`, the Potency result is “inactive”.

For `C=CN1CCCC1=O`, the Potency result was “inactive”. On the same count and under the same terms, for `O=[Se](O)O` the value was “inactive”; for `CC(C)(C)c1cccc(C(C)(C)C)c1O`, “inactive”; for `Cc1ccc(S(=O)(=O)O)cc1C`, “inactive”. Still for that read-out and setting: the same measure for `c1ccc2c(c1)ccc1cc3c(ccc4ccccc43)cc12`: “inactive”.

As to `COCCOCCOCCO`, the Potency entry is “inactive”. Turning to `Cc1ccc([N+](=O)[O-])c(C)c1`, the Potency entry was “inactive”. On the same count and under the same terms, the same measure for `CC(=O)[C@@]1(O)CC[C@H]2[C@@H]3C[C@H](C)C4=CC(=O)C=C[C@]4(C)[C@@]3(F)[C@@H](O)C[C@@]21C`: “inactive”; for `OC[C@@H](O)[C@@H](O[C@@H]1O[C@H](CO)[C@H](O)[C@H](O)[C@H]1O)[C@H](O)[C@@H](O)CO`: “inactive”. Still for that read-out and setting: the same measure for `OCCNCCO`: “inactive”; for `CC(C)[N+](C)(CCOC(=O)C1c2ccccc2Oc2ccccc21)C(C)C`: “inactive”.

`CC/C(=C(/CC)c1ccc(O)cc1)c1ccc(O)cc1`: the Potency result is “inactive”.

A short description of a further test: qHTS RealTime-Glo MT Cell Viability Assay in HepG2 cells - 32 hour (AID 1224877). Further: nearly all actives have a fitted effect of over 55% in size. Further: potency means the concentration at half of the fitted maximal effect. Conditions: RealTime-Glo luminescence; series mostly up to 76.8 µM. The essentials:
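HepG2 cells (600/well) were dispensed with RealTime-Glo reagents, incubated 5 h at 37 °C, then treated with compounds in DMSO for up to 40 h. Nonlytic NanoLuc luminescence reflecting viable cells was read at each stated time point.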
A general note: In qHTS, concentration-response curves come from the screen itself.
Regarding `c1ccc2ncccc2c1`, the Potency result is “inactive”.

With `Cc1ccc(C)c(O)c1`, the Potency result was “inactive”.

On to `CNC[C@H](O)c1ccc(O)c(O)c1`, for which the Potency entry was “inactive”. For the compound `O=C1OC2(c3ccccc31)c1cc(I)c(O)c(I)c1Oc1c2cc(I)c(O)c1I`, the Potency was 39 µM (active) and 24.8 µM (active) and 29.8 µM (active). Same read-out and setting: the same measure for `CCOC(=O)C(C)Oc1ccc(Oc2cnc3cc(Cl)ccc3n2)cc1` (stereo not drawn): “inactive”; for `COc1ccc(C(=O)c2ccccc2O)c(O)c1`: “inactive”. Turning to `CC(=O)Nc1ccc2c(c1)Cc1cc(NC(C)=O)ccc1-2`, the Potency entry was “inactive”. As to `CN(C)/N=N/c1nc[nH]c1C(N)=O`, the Potency entry was “inactive”. On to `COc1ccc2nc(N)sc2c1`, for which the Potency entry is “inactive”. Same read-out and setting: for `O=C(O)CCCC(=O)O` the value was “inactive”; for `CCCN1C=CN(C)C1`, “inactive”; for `NCCN`, “inactive and 21.9 µM (active)”. As to `Cc1cccc(Nc2ccccc2C(=O)O)c1C`, the Potency entry was “inactive”. Take `CN1CCOCC1`: the Potency result is “inactive”. On the same count and under the same terms, the same measure for `Oc1c(Cl)ccc(Cl)c1Cl`: “inactive”; for `Clc1ccc(Sc2cc(Cl)c(Cl)cc2Cl)cc1`: “inactive”.

`CN(C)C`: the Potency entry is “inactive”. Take `C=CCCCCCCCCCC`: the Potency result was “inactive”. The same measure, in the same setting: for `O=C(O)CCCCCCCCCCCC(=O)O` the value was “inactive”; for `C[C@]12C=CC(=O)C=C1CC[C@H]1[C@@H]3C[C@@H](O)[C@](O)(C(=O)CO)[C@@]3(C)C[C@H](O)[C@@]12F`, “inactive”; for `O=C(O)COCCN1CCN(C(c2ccccc2)c2ccc(Cl)cc2)CC1` (stereo not drawn), “inactive”. On the same count and under the same terms, the same measure for `NC[C@H](O)c1ccc(O)c(O)c1`: “inactive”; for `CCCCCCCC/C=C\CCCCCCCC(=O)O`: “inactive”; for `CC(=O)OC(C)C`: “inactive”. Same read-out and setting: the same measure for `CC(=O)Oc1c(C)c(C)c2c(c1C)CC[C@@](C)(CCC[C@H](C)CCC[C@H](C)CCCC(C)C)O2`: “inactive”; for `C=CC(C)(O)CCC=C(C)C` (stereo not drawn): “inactive”.

As for `c1ccc2c(c1)ccc1ncccc12`, the Potency result was “inactive”. For `C=CN1CCCC1=O`, the Potency entry was “inactive”. As for `O=[Se](O)O`, the activity change, negative = cytotoxic was -0.276% [at 15.8 µM] (inactive). On to `CC(C)(C)c1cccc(C(C)(C)C)c1O`, for which the Potency entry is “inactive”. For the compound `Cc1ccc(S(=O)(=O)O)cc1C`, the Potency entry was “inactive”. `c1ccc2c(c1)ccc1cc3c(ccc4ccccc43)cc12`: the Potency result is “inactive”. For the compound `COCCOCCOCCO`, the Potency entry is “inactive”. On the same count and under the same terms, for `Cc1ccc([N+](=O)[O-])c(C)c1` the value was “inactive”; for `CC(=O)[C@@]1(O)CC[C@H]2[C@@H]3C[C@H](C)C4=CC(=O)C=C[C@]4(C)[C@@]3(F)[C@@H](O)C[C@@]21C`, “inactive”; for `OC[C@@H](O)[C@@H](O[C@@H]1O[C@H](CO)[C@H](O)[C@H](O)[C@H]1O)[C@H](O)[C@@H](O)CO`, “inactive”.

Turning to `OCCNCCO`, the Potency entry is “inactive”. Still for that read-out and setting: for `CC(C)[N+](C)(CCOC(=O)C1c2ccccc2Oc2ccccc21)C(C)C` the value was “inactive”. `CC/C(=C(/CC)c1ccc(O)cc1)c1ccc(O)cc1`: the Potency result is “inactive”.
